An excerpt weighted towards active compounds, which were near 10% of everything screened.
CtBP-E1A blk – CtBP/E1A binding inhibition. hit rate 0.49% among 340,000. AID 651724. AlphaScreen GST-E1A/His-CtBP binding, 1536-well; stronger effect = lower value. activity change, % (no concentration beside the values); in the data active = activity change below about -65%; inconclusive = mostly about -30% to -63%; note: % is set by controls: 0 for no effect and ±100 for the full control effect
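Steps: dispense buffer (Tris pH 8.0, NaCl 300 mM, TCEP 1 mM, BSA, Tween 20); add 5X protein mix (GST-E1A, His-CtBP, 125 nM each); pin 23 nL compound; 2 h at 37 °C, dark; add 5X beads (50 ug/mL); 1 h; read.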
BAZ2B inh – blocks human BAZ2B; hit rate 4.4% among 360,000; AID 504333; Potency, µM (top dose mostly 114 µM), for inactives: top-dose activity change, negative = inhibition, hits mostly inhibitors; Q9UIF8; AlphaScreen BAZ2B-H3K14Ac peptide displacement; note: potency is the fitted concentration of half-maximal effect; % is set by controls: 0 for no effect and ±100 for the full control effect; nearly all actives have a fitted effect of over 60% in size
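Protein-peptide AlphaScreen: BAZ2B 50 nM, b-H3K14Ac 50 nM, 1x PBS pH 7.4 + 0.01% Tween-20. Preincubation 30 min RT; cpd 30 min RT (top 110 uM); beads 20 min RT, light-protected.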
JMJD2A Tudor – JMJD2A Tudor domain (human) inhibition; hit rate 4.4% among 390,000; AlphaScreen JMJD2A-Tudor / H3K4me3 peptide binding; Potency, µM (titrated, usually from 114 µM), inactives show at the highest dose activity change, negative = inhibition, hits mostly inhibitors; O75164; note: potency is the fitted concentration of half-maximal effect; % is set by controls: 0 for no effect and ±100 for the full control effect; nearly all actives have a fitted effect of over 50% in size
Target sequence (O75164 whole entry, looked up, the tested form may be a part): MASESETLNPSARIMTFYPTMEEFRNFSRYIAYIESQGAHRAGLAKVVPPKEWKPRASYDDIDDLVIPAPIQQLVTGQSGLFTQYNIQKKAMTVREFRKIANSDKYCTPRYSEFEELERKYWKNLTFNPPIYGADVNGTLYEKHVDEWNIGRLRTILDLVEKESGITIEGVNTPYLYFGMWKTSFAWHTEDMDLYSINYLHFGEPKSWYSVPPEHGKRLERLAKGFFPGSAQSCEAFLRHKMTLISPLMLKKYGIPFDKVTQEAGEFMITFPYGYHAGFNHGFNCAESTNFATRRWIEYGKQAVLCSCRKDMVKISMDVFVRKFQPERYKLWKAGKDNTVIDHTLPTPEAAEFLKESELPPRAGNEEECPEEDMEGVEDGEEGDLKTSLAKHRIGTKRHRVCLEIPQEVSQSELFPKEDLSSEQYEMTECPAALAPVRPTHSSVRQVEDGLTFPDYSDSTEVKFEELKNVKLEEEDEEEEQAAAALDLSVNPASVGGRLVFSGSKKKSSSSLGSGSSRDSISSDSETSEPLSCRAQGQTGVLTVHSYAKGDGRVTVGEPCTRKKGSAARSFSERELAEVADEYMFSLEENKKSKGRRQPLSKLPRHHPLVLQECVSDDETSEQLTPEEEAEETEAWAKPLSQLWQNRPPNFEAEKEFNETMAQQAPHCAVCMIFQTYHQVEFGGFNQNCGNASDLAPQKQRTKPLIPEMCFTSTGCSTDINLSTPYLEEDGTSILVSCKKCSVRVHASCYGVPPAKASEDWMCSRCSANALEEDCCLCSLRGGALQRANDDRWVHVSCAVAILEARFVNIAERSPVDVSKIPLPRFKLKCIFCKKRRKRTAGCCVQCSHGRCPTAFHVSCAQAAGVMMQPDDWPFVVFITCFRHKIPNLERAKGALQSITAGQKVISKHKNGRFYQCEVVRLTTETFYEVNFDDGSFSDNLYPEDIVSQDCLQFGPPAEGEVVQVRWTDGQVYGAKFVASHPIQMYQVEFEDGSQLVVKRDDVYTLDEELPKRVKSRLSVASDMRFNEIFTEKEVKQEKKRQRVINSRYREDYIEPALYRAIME
Six1-Eya2 blk – blocks human Six1 binding to Eya2; Q15475+O00167; AlphaScreen GST-Six1/His-Eya2 binding, biochemical; stronger effect = lower value; activity change, % (concentration not given with the values); hit rate 0.56% among 360,000; AID 651725; in the data active = activity change below about -65%; inconclusive = mostly about -30% to -63%; note: % is set by controls: 0 for no effect and ±100 for the full control effect
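AlphaScreen luminescence read after one hour at 37 °C in darkness. Pin-transferred compounds met GST-Six1 and His-Eya2 protein (5X stock 250 nM/500 nM) plus glutathione donor and Ni-chelate acceptor beads (5X, 50 ug/mL).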
G9a block – blocks human histone lysine methyltransferase G9a; G9a H3K9 monomethylation, AlphaScreen, 2 h; Potency, µM (highest dose often 102 µM), inactives show at the top dose activity, negative = inhibition, most hits filed as inhibitors; hit rate 8.8% among 350,000; AID 504332; note: potency is the fitted concentration of half-maximal effect; % is set by controls: 0 for no effect and ±100 for the full control effect; nearly all actives have a fitted effect of over 75% in size
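Compounds were preincubated with 20 nM G9a for 15 min, after which biotinylated H3K9 peptide (500 nM) and SAM (20 uM) started a 2 h room-temperature reaction. Monomethylated product was quantified by antibody-based AlphaScreen chemiluminescence.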
HP1b chromo inh – inhibitors of HP1-beta chromodomain binding to methylated histone tails. hit rate 0.56% among 390,000. Potency, µM (titrated, usually from 114 µM), for the others: top-dose activity change, negative = inhibition, usual class: inhibitors. P83916. AlphaScreen HP1-beta / biotin-H3K9me3 peptide binding; note: potency is the fitted concentration of half-maximal effect; nearly all actives have a fitted effect of over 70% in size
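HP1-beta protein (50 nM final) preincubated 30 min at room temperature with biotinylated H3(1-18)K9me3 peptide (50 nM) in PBS pH 7.4, 0.01% Tween-20, then compound added for 30 min. AlphaScreen streptavidin donor/nickel chelate acceptor beads (10 ug/mL final), 30 min dark, luminescence read.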
Starred values were filed as active, the others as inactive; ? = inconclusive; · = no result shown; [ ] = dose if it differs, or a comment. Unless noted, calls come from the whole dose curve; as a rule, active = well fitted inhibition curve with a large enough effect; inconclusive = small, poorly fitted or top-dose-only effect; inactive = no such curve, though single readings can be large or run the other way.

SMILES | CtBP-E1A blk | BAZ2B inh | JMJD2A Tudor | Six1-Eya2 blk | G9a block | HP1b chromo inh
CCCCSCc1nc2ccccn2c1Br | 2 | -37% | -8% | 4 | 13µM* | 62%
CCOC(=O)[C@]12CCC=C1N(Cc1ccc3c(c1)OCO3)C(=O)[C@H](CC(=O)NCCCN1CCCC1=O)C2 | 9 | · | · | -1 | · | ·
COc1cccc(CN2CC(C(=O)NCCc3nccs3)CCC2=O)c1 (stereo not given) | -6 | · | · | 31 | · | ·
CCC(Sc1ccc2nnc(-c3ccc(OC)c(OC)c3)n2n1)C(=O)O (stereo not given) | -1 | -1% | -20% | 2 | 7.9µM* | 32%
CCn1c(SCC(=O)N2CCN(c3ccccc3F)CC2)nnc1-c1ccoc1C | -1 | -30% | 50µM* | -3 | ? | -26%
CCOc1ccc(S(=O)(=O)N(C(=O)c2ccco2)c2cc3sc(=O)oc3c3ccccc23)cc1 | -17 | ? | ? | -16 | 1.4µM* | ?
COc1ccc(OCC(O)Cn2c(NCCO)nc3c2c(=O)n(C)c(=O)n3C)cc1 (stereo not given) | · | 2% | -12% | · | -1%[59 µM] | 14%
Cc1ccc(CNc2ncnc3[nH]ncc23)o1 | · | · | -9% | · | · | 8%
COc1ccc(NS(=O)(=O)c2ccc(N3CCCC3)c(NC(=S)Nc3cccc(S(=O)(=O)N(C)C)c3)c2)cc1 | · | ? | · | · | 1.6µM* | ·
COc1ccc(CNC(=O)Cc2c(C)c3c(cc(C)c4c(C)coc43)oc2=O)cc1 | · | -7% | -8% | · | 5%[59 µM] | 35%
CCC1CCCCN1CCCNC(=O)CNC(=O)c1nn(-c2ccc(OC)c(Cl)c2)c(=O)c2ccccc12 (stereo not given) | 2 | -14% | -4% | -6 | 16%[12.7 µM] | 12%
CCN(CCCNC(=O)CN1N=C(c2ccc(OC)cc2)CCC1=O)c1cccc(C)c1 | · | 40µM* | 79µM* | · | 11µM* | ?
Cc1cc(NC(=O)COc2ccccc2C)ccc1NC(=O)c1ccco1 | -15 | -19% | -17% | -4 | 15% | -1%
CN(C)c1ccc(N=Nc2ccccc2C(=O)OCC(=O)N2CCCCCC2)cc1 | -66* | 13µM* | 28µM* | -74* | 8.9µM* | 18µM*
Cc1noc(C)c1-c1nccc(NCc2ccccc2)n1 | · | · | · | · | -49%[0.501 µM] | ·
C=CCOc1ccc(/C=C2\SC(=S)N(NS(=O)(=O)c3ccc(C)cc3)C2=O)cc1 | 1 | 40µM* | 50µM* | -12 | 15%[2.33 µM] | ?
CC(=O)SC1CC2=CC(=O)CC[C@]2(C)C2CC[C@@]3(C)[C@@H](CC[C@@]34CCC(=O)O4)C12 (stereo not given in full) | · | · | · | · | 9%[12.7 µM] | ·
Cc1ccc(NC(=O)CCC(=O)NNC(=O)c2ccccc2[N+](=O)[O-])c(C)c1 | -3 | -8% | -2% | 3 | 50µM* | 32%
Cc1cc(Cl)cc(Br)c1OCCCNCC(C)O (stereo not given) | 3 | -17% | 3% | -2 | 3% | 47%
Cc1cc(NC(=O)COc2ccccc2C(N)=O)no1 | 4 | · | -2% | 0 | · | 27%
Cc1ccc(CN2CCCN(C)CC2)c(C)c1 | 10 | 56µM* | 3.2µM* | -3 | 3.5µM* | ?
COc1ccc(N=Nc2nc3ccc(Br)cc3n2C)cc1 | -29 | 63µM* | ? | ? | 6.3µM* | ?
COc1ccc(/C=C(\C#N)C(=O)NCc2ccccc2)cc1O | 0 | -8% | -22% | 0 | 24% | 10%
COc1ccc(/C(C)=C(\C#N)C(=O)OC(C)C)cc1OC | 4 | 7% | -5% | 7 | 7%[59 µM] | 19%
C/C(=N\NS(=O)(=O)c1ccc(C)c([N+](=O)[O-])c1)c1cccs1 | -3 | · | -18% | -9 | 32µM* | 17%
SMILES | CtBP-E1A blk | BAZ2B inh | JMJD2A Tudor | Six1-Eya2 blk | G9a block | HP1b chromo inh
Cc1ccc(CC2CC(=O)N(Cc3ccco3)C2=O)cc1 (stereo not given) | -1 | 3% | -25% | -1 | 40µM* | 4%
COc1ccc(-c2csc(Cc3nnc4n3CCCCC4)n2)cc1 | -4 | ? | -18% | -2 | -19%[12.7 µM] | 11%
O=S(=O)(c1ccc(Br)cc1)c1nc(-c2ccco2)oc1NCC1CCCO1 (stereo not given) | 1 | ? | -8% | 0 | 35µM* | 35%
COc1cc2c(cc1OC)-c1cc(NC3CCCC3)nc(=O)n1CC2 | ? | 21% | -32% | ? | -18% | 26%
COc1ccc(S(=O)(=O)N2CCC(C(=O)NCCC(=O)Nc3cccc(Cl)c3)CC2)cc1 | -4 | -22% | 16µM* | -1 | -6% | 23%
Cc1ccc(S(=O)(=O)NNC(=O)c2cccc(O)c2)cc1 | 4 | 0% | -18% | 5 | -1% | 38%
CCCCC(Br)C(=O)Nc1ccc(S(=O)(=O)Nc2cc(C)nc(C)n2)cc1 (stereo not given) | 0 | -23% | -6% | 3 | 50µM* | 14%[57 µM]
O=C(NCc1ccccc1Cl)c1ccc(NC(=O)N2CCSc3ccccc32)cc1 | · | -3% | -14% | · | 12%[59 µM] | 19%
Cc1ccc(NC(=O)CCC(=O)NNC(=O)c2cccs2)c(C)c1 | 10 | -1%[57.1 µM] | -14% | 2 | 23%[59 µM] | 7%
Oc1ccc(Cl)cc1C1C=C(c2ccc3c(c2)OCO3)NC(c2ccc(Cl)cc2)N1 (stereo not given) | · | · | -29% | · | · | 0%
NC(=O)NC(=O)Nc1ccccc1Cl | 1 | 3% | -7%[57.1 µM] | 2 | 1%[2.33 µM] | 65%
BrC(=C\c1ccccc1)/C=N/N1CCN(c2ccccc2)CC1 | -26 | ? | -29% | -13 | 20µM* | -30%
COc1ccc(N2CCN(C(=O)c3ccc(CSc4ccccc4)cc3)CC2)cc1 | 4 | 45µM* | ? | 0 | ? | ?
Cc1ccc(CSCC(=O)N/N=C/c2ccc(OCC(=O)Nc3ccc(C)cc3)cc2)cc1 | 9 | ? | ? | 1 | 18µM* | 1%
Cc1ccc(C)c(NC(=O)c2ccc3ccccc3n2)c1 | 9 | 6% | -6% | 13 | 5% | 22%
O=C(CN1CCN(C2CCCCC2)CC1)c1ccc2cc[nH]c2c1 | 0 | -26% | -35% | 0 | 28µM* | 21%
COc1ccc(Nc2nc(N)nc(CN3CCC(C)CC3)n2)cc1 | 2 | -33% | -23% | 2 | 20µM* | 7%
CCc1ccc2c(c1)[C@]1(C(=O)N2)[C@@H]2C(=O)N(Cc3ccccc3)C(=O)[C@@H]2[C@@H]2CCCN21 | -6 | 2% | -32% | -7 | 71µM* | 6%
